# This is a sample that favours compounds with a hit; in the whole collection about 2.8% have one here.
# HIF-2a inh – HIF-2a inhibition | 786-0 RCC cells HIF-2a reporter, luciferase luminescence, overnight | inhibition, % at 18.8 µM | 0.72% of 360,000 active;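 active = inhibition of the luminescence signal of 40% or more relative to plate controls, in a single-dose primary screen at 18.75 µM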
# PAX8 reporter – PAX8 transcriptional activity inhibition; RMG-I TPO-luciferase reporter, SteadyGlo, 24 h; 1.2% of 360,000 active; inhibition, % at 12.6 µM; AID 652154;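 active = mean replicate inhibition at least 60% with every replicate also reaching 60%; inconclusive = only one of the two criteria is met; inactive = mean below 60% and not all replicates reaching 60%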;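 note: luciferase light reporting Pax8 driven TPO promoter activity; plate controls were median of neutral control wells for no effect and mitoxantrone controls for full effect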
# Shn3 3UTR inh – Schnurri-3 reporter inhibition in Clone20 osteoblasts. Clone20 osteoblast Shn3 3'UTR firefly luciferase, 24 h. inhibition, % at 12.5 µM. 0.52% of 360,000 active. AID 588674;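 active = mean inhibition of at least 75% with every replicate also reaching 75%; inconclusive = mean inhibition at least 75% but some replicate below; inactive = mean inhibition below 75%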;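 note: 0% = median of neutral control wells and 100% = pilot-screen positive control compound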
# EBV LMP1 NFkB – Epstein-Barr LMP1 NF-kappaB reporter inhibition; LMP1-induced NF-kappaB luciferase reporter cells, luminescence; inhibition, % at 12.5 µM; 0.69% of 350,000 active; AID 504558; in the data active = inhibition above about 41%; inconclusive = no clear call, values can overlap the other calls;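 note: 0% = neutral control wells and 100% = reference inhibitor control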
# MITF TRPM1 inh – reduces MITF-dependent TRPM1 promoter luciferase signal; inhibition, % at 12.5 µM; 0.83% of 330,000 active; SK-MEL-5 TRPM1 promoter luciferase, 24 h; AID 488899;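 active = mean inhibition across replicates of 60% or more, whatever share of single replicates reaches that level; inconclusive = some that reach 60%, reason not given; inactive = mean inhibition across replicates below 60%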
# Peg3 prom inh – inhibitors of Peg3 promoter; 1.7% of 360,000 active; inhibition, % at 20 µM; HeLa PEG-Prom luciferase reporter, luminescence, overnight;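 active = inhibition of at least 50% at 20 µM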
# Mdm2-MdmX confirm – confirmation of inhibitors of human Mdm2/MdmX interaction, set 2; SaOS-2 split-luciferase Mdm2/MdmX complementation, luminescence; 99% of 740 active; inhibition, % at 8 µM; shares compounds with HIF-2a inh;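 active = mean inhibition of the luminescence signal across two replicates at or above 26 percent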
# Target sequence (O15151 whole entry, looked up): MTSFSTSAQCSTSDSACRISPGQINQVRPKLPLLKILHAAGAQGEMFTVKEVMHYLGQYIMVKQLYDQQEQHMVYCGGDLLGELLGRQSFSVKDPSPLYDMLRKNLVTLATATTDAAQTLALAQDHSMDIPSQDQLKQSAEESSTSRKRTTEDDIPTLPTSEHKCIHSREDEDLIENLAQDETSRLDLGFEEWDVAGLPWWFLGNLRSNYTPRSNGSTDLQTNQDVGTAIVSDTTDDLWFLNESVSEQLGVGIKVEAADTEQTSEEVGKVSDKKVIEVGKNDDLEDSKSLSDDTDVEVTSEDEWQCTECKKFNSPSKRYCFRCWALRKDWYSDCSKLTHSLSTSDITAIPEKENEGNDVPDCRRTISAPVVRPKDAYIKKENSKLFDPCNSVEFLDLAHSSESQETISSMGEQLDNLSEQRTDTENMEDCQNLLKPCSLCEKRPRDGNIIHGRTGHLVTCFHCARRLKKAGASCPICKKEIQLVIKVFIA
# Target sequence (Q00987 whole entry, looked up): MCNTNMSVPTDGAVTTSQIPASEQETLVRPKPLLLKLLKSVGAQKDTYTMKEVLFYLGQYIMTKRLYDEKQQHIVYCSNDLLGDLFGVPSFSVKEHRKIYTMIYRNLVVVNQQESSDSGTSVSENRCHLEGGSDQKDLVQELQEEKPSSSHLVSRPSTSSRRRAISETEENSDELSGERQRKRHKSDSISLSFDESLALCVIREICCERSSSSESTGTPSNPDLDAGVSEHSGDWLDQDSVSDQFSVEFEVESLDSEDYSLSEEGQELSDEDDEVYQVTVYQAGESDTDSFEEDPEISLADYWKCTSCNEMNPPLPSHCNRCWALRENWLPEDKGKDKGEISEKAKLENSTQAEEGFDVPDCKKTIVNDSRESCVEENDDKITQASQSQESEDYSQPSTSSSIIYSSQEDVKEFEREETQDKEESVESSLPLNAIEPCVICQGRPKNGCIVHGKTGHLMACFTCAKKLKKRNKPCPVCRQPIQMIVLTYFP
# HIF-2a inh conf – HIF-2a inhibition, single concentration confirmation | shares compounds with HIF-2a inh | 786-0 RCC cells, HIF-2a luciferase reporter luminescence, overnight | inhibition, % at 18.8 µM | 56% of 1,800 active;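 active = mean inhibition across four replicates of at least 40 percent at the single tested concentration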
# HIF-1a counter – HIF-1a inhibition counter-screen for HIF-2a hits | shares compounds with HIF-2a inh | MiaPaCa-2 HIF-1a luciferase reporter, desferoxamine, overnight | 72% of 1,800 active | inhibition, % at 18.8 µM;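 active = mean inhibition of the reporter signal across four replicates at the single tested dose of 50% or more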
# * hit, by the source's call; ? = inconclusive; nt = no result given; ! = not confirmed by another sample.
SMILES,HIF-2a inh,PAX8 reporter,Shn3 3UTR inh,EBV LMP1 NFkB,MITF TRPM1 inh,Peg3 prom inh,HIF-2a inh conf,HIF-1a counter,others
O=C(NCc1ccco1)C1CCN(C(=O)c2cc3sccc3n2Cc2ccc(F)cc2)CC1,-7,nt,51,-19,1,5,nt,nt,
C[C@H](CO)N1C[C@H](C)[C@H](CN(C)CC2CC2)Oc2c(NC(=O)C3CCOCC3)cccc2C1=O,nt,-8,nt,nt,nt,nt,nt,nt,
Oc1ccccc1CNc1ccc(Br)cn1,-214,nt,-60,1,-50,-268,nt,nt,Mdm2-MdmX confirm=32*
Cc1ccc(N=Cc2cc(Cl)cc(Cl)c2O)nc1,-6,21,3,-7,2,-4,nt,nt,
CN(C)c1ccc2c(c1)[C@@H]1C[C@H](CC(=O)NCc3ccc(Oc4ccccc4)cc3)O[C@H](CO)[C@@H]1O2,nt,17,nt,nt,nt,nt,nt,nt,
O=C(NCc1cc(C(F)(F)F)ccc1Cl)c1cccc2c1C(=O)c1ccc(N3CCC(N4CCCCC4)CC3)cc1S2(=O)=O,92*,94*,76,-38,nt,99*,-4,100*,
CCN(CC)C(=O)CSc1n[nH]c(=O)n1CCc1ccccc1,13,12,1,-6,2,15,nt,nt,
Cn1cnc([N+](=O)[O-])c1S(=O)(=O)Oc1ccc(Cl)cc1,81*,110*,93*,-17,68*,103*,30,26,
CC1CCC(C(C)C)C(OC(=O)Cn2c(-c3ccc(Cl)cc3)[n+](C)c3ccccc32)C1 (stereo not given),-65,96*,68,10,90*,76*,nt,nt,Mdm2-MdmX confirm=100*
CN(C(=O)/C=C/c1ccc([N+](=O)[O-])s1)c1ccccc1,62*,?,5,-79,69*,6,61*,90*,
Cc1cc(C(=O)CCl)c(C)n1CCc1ccccc1,nt,32,nt,nt,nt,nt,nt,nt,
C[C@@H]1CCCCO[C@@H](CN(C)CC2CC2)[C@H](C)CN([C@@H](C)CO)C(=O)c2cc(NC(=O)c3ccncc3)ccc2O1,nt,-7,nt,nt,nt,nt,nt,nt,
CC1CCc2c(sc(NC(=O)CSc3ncn[nH]3)c2C#N)C1 (stereo not given),91*,26,50,28,62*,38,95*,90*,
COC(=O)c1c(-c2ccccc2)csc1NC(=O)c1c(-c2ccccc2)noc1C,-4,18,75,9,14,15,nt,nt,Mdm2-MdmX confirm=99*
NC(=S)n1[nH]c(-c2ccc([N+](=O)[O-])cc2)c(N=Nc2ccccc2[N+](=O)[O-])c1=O,-14,-11,9,-2,8,-5,nt,nt,
CCC1(C(=O)OC)CCc2c(cc(OC)c3ccccc23)C1=O (stereo not given),55*,-5,-1,5,7,4,-2,-20,
CN(C)c1ccc(/C=C2/SC(=O)N(CCN=C3NS(=O)(=O)c4ccccc43)C2=O)cc1,-81,-36,-45,-14,-33,-59,nt,nt,
COc1ccc([Si](C)(C)[C@@H]2[C@@H](CC(=O)N3Cc4ccccc4C[C@H]3CO)O[C@]3(C(=O)N(Cc4ccc(I)cc4)c4ccccc43)[C@H]2C)cc1,nt,56,nt,nt,nt,nt,nt,nt,
CCNC(=O)NC(=O)C(C)OC(=O)CCCSc1nc2ccccc2s1 (stereo not given),68*,27,-4,11,38,14,86*,68*,
COC(=O)Cc1ccc(NC(=O)c2ccc(C(C)(C)C)cc2)cc1,90*,nt,73,48*,59,-44,94*,40,
CCC(=O)N1CCC2(CC1)CN(Cc1ccccc1Cl)[C@@H](CO)c1c2c2ccc(OC)cc2n1C,nt,14,nt,nt,nt,nt,nt,nt,
Cc1ccccc1OCc1n(CC(=O)OC2CC(C)CCC2C(C)C)c2ccccc2[n+]1C (stereo not given),94*!,105*,6,-4,97*!,102*,37,107*,Mdm2-MdmX confirm=102*
CNC(=O)C[C@H]1CC[C@@H]2[C@H](COc3ccc(NC(=O)Nc4cccc(Cl)c4)cc3C(=O)N2C)O1,nt,-8,nt,nt,nt,nt,nt,nt,
CNC(=O)NC(=O)C(C)OC(=O)CCCSc1nc2ccccc2s1 (stereo not given),71*,-8,-14,4,41,14,84*,63*,
Cc1ccc(C(=O)c2c(NC(=O)CSc3nnc(N)s3)sc3c2CCCC3)cc1,61*,-19,21,-4,15,12,2,63*,
SMILES,HIF-2a inh,PAX8 reporter,Shn3 3UTR inh,EBV LMP1 NFkB,MITF TRPM1 inh,Peg3 prom inh,HIF-2a inh conf,HIF-1a counter,others
Cc1ccc(S(=O)(=O)Nc2ccc3c(c2)CC(=O)N([C@H](C)CO)C[C@H](C)[C@H](CN(C)Cc2ccc(C(F)(F)F)cc2)O3)cc1,nt,23,nt,nt,nt,nt,nt,nt,
Cc1ccc(C(=O)NCCc2ccncc2)cc1,-118,nt,-55,-14,-46,-115,nt,nt,
COc1ccc(NC(=O)Nc2ccc3c(c2)CC(=O)N([C@H](C)CO)C[C@@H](C)[C@H](CN(C)S(C)(=O)=O)O3)cc1,nt,7,nt,nt,nt,nt,nt,nt,
CO[C@@H]1CN(C)C(=O)c2ccc(NC(=O)C3CCC3)cc2OC[C@H](C)N(Cc2ccncc2)C[C@@H]1C,nt,1,nt,nt,nt,nt,nt,nt,
COc1ccc(OCc2cccc(C(=O)Nc3cc(C)on3)c2)cc1,66*,96*,14,81*,?,-1,68*,-47,
O=C(Nc1ccc2c(c1)[C@@H]1C[C@H](CC(=O)N3CCCCC3)O[C@H](CO)[C@@H]1O2)c1ccc2c(c1)OCO2,nt,-20,nt,nt,nt,nt,nt,nt,
Cc1ccc(S(=O)(=O)N2CCOCC2)cc1NC(=O)c1cc(-c2ccccn2)nc2ccccc12,95*,-9,-2,1,21,90*,14,50,
CC1CCC(C(C)C)C(OC(=O)Cn2c(-c3ccc(Br)cc3)[n+](C)c3ccccc32)C1 (stereo not given),-29,100*,21,-1,91*,96*!,nt,nt,Mdm2-MdmX confirm=103*
CC(C)NC(=O)N(C)C[C@@H]1Oc2ccc(NC(=O)Cc3cn(C)c4ccccc34)cc2CC(=O)N([C@@H](C)CO)C[C@@H]1C,nt,-2,nt,nt,nt,nt,nt,nt,
CC(C)(C)c1nc(SCC(=O)Nc2nc3c(s2)CCCC3)c2ccccc2n1,-5,nt,19,34,5,29,nt,nt,Mdm2-MdmX confirm=101*
CNC(=O)c1cc(Oc2ccc(NC(=O)Nc3ccc(Cl)c(C(F)(F)F)c3)cc2)ccn1,15,96*,73,68*,17,49,nt,nt,Mdm2-MdmX confirm=99*
CC(=O)Nc1ccc(NC2=C(Cl)C(=O)c3ccccc3C2=O)cc1,nt,-6,nt,nt,nt,nt,nt,nt,Mdm2-MdmX confirm=103*
CCCNC(=O)N1C[C@H]2[C@@H](c3ccccc31)[C@H](CO)N2Cc1ccc(F)cc1,nt,13,nt,nt,nt,nt,nt,nt,
C[C@@H]1CN([C@@H](C)CO)C(=O)c2cccc(NC(=O)Nc3ccccc3)c2O[C@H]1CN(C)S(=O)(=O)c1ccccc1,nt,2,nt,nt,nt,nt,nt,nt,
CO[C@@H]1CN(C)C(=O)c2cc(NC(=O)Nc3cc(F)ccc3F)ccc2OC[C@@H](C)N(C(=O)c2cnccn2)C[C@@H]1C,nt,1,nt,nt,nt,nt,nt,nt,
CCOC(=O)c1cccc(NC(=O)/C=C/c2ccc3c(c2)OCO3)c1,47*,-41,-28,9,6,-98,69*,38,

# Assay outcomes (PubChem)
